According to PubChem BioAssay (EPA / NIEHS):
Values joined by “and” are separate entries in the source; they are usually repeats but may differ in a detail not shown here. Equal entries are not always repeated. Results filed as inconclusive are left out. Some structures have more than one record in an assay (separate samples or runs), and their calls can disagree. Active and inactive are the calls of the source. The calls were made as follows, unless noted: active = hit-call score of the fitted dose curve at least 0.9, where 1 is the maximum; inactive = score below 0.9.

Tests used:
[1] = biological target: Glucocorticoid receptor (Homo sapiens) (UniProt P04150); test: ATG_GR_TRANS: Attagene TRANS-FACTORIAL HepG2 Assay for human Glucocorticoid Receptor (GR) (AID 2282978; active = hit-call score of the fitted dose curve at least 0.9, where 1 is the maximum;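 also: activators score as hits since higher reporter transcript over DMSO is fitted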); conditions: HepG2 Attagene TRANS GR reporter, mRNA transcription
Outline: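 Fluorescent capillary-electrophoresis quantitation of reporter mRNA is the readout, taken 24 h after dosing human HepG2 cells carrying transiently transfected GAL4-UAS reporter units activated by chimeric NR-GAL4 fusions; activity scored as induction over DMSO.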

[2] = biological target: Oxysterols receptor LXR-alpha (Homo sapiens) (UniProt Q13133); test: ATG_LXRa_TRANS: Attagene TRANS-FACTORIAL HepG2 Assay for human Liver X Receptor alpha (LXRa) (AID 2282980; active = hit-call score of the fitted dose curve at least 0.9, where 1 is the maximum); conditions: HepG2 Attagene TRANS reporter, LXRa transactivation
Outline: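 Transient HepG2 transfectants, 24 h dosing, RT-PCR/CE mRNA reporter quantitation; gain-of-signal vs DMSO.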

[3] = biological target: Hepatocyte nuclear factor 4-alpha (Homo sapiens) (UniProt P41235); test: ATG_HNF4a_TRANS: Attagene TRANS-FACTORIAL HepG2 Assay for human Hepatocyte Nuclear Factor 4 alpha (HNF4a) (AID 2282982; active = hit-call score of the fitted dose curve at least 0.9, where 1 is the maximum); conditions: HepG2 HNF4a transactivation reporter, mRNA readout
Outline: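 Transient MRTU transfection of HepG2, 24 h dosing. Readout: reporter mRNA via RT-PCR + capillary electrophoresis, fluorescence; activity fit upward relative to DMSO control.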

[4] = ATG_M_32_TRANS: Attagene TRANS-FACTORIAL HepG2 Assay for M32 Transcription Factor (Internal Marker) (AID 2282984; active = hit-call score of the fitted dose curve at least 0.9, where 1 is the maximum); conditions: HepG2 Attagene TRANS M32 internal marker reporter
Outline: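 Read-out: fluorescent reporter cDNA fragments resolved by capillary electrophoresis after RT-PCR of total RNA. Transfected HepG2 cells were exposed to chemical for 24 h. Activity scored in the positive direction relative to DMSO.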

[5] = biological target: Transcriptional activator Myb (Homo sapiens) (UniProt P10242); test: ATG_Myb_CIS: Attagene CIS-FACTORIAL HepG2 Assay for human Myeloblastosis (Myb) Proto-Oncogene Transcription Factor (AID 2282986); conditions: HepG2 Attagene CIS-FACTORIAL Myb reporter transcription; actives raise or lower the signal
Outline: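 Reporter transcript levels, quantified by fluorescent RT-PCR and capillary electrophoresis, serve as the read-out. Transfected HepG2 cells carrying cis-promoter reporter units are dosed for 24 hours, and curves are fitted bidirectionally against DMSO controls.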

[6] = biological target: Nuclear respiratory factor 1 (Homo sapiens) (UniProt Q16656); test: ATG_NRF1_CIS: Attagene CIS-FACTORIAL HepG2 Assay for human Nuclear Respiratory Factor 1 (NRF1) Orphan Gene (AID 2282987); conditions: HepG2 NRF1 cis-element reporter, Attagene multiplex; actives raise or lower the signal
Outline: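 Multiplexed cis-reporter assay, HepG2 cells, 24 h treatment. Total RNA → oligo(dT) RT → PCR with reporter-specific primers → 6-FAM primer extension → HpaI cut → CE. Bidirectional fit vs DMSO.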

[7] = ATG_NFI_CIS: Attagene CIS-FACTORIAL HepG2 Assay for human Nuclear Factor I (NFI) (AID 2282989); conditions: HepG2 cis-regulatory reporter, NFI response element transcription; actives raise or lower the signal
Outline: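 Cells: human liver HepG2, transiently transfected with promoter-regulated reporter transcription units. Exposure 24 h. Detection: fluorescent RT-PCR products separated by capillary electrophoresis, normalised to DMSO negative control.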

[8] = biological target: Myc proto-oncogene protein (Homo sapiens) (UniProt P01106); test: ATG_Myc_CIS: Attagene CIS-FACTORIAL HepG2 Assay for human Myelocytomatosis (Myc) Proto-Oncogene Transcription Factor (AID 2282990); conditions: HepG2, Attagene cis-reporter transcription factor activity; actives raise or lower the signal
Outline: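 Transiently transfected HepG2 cells bearing cis-promoter reporter units for endogenous transcription factors; 24 h exposure. Reporter mRNA measured by RT-PCR, 6-FAM primer extension, HpaI cut and capillary electrophoresis; bidirectional fit relative to DMSO.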

[9] = ATG_NF_kB_CIS: Attagene CIS-FACTORIAL HepG2 Assay for human Nuclear Factor Kappa B (NF-kB) (AID 2282991); conditions: HepG2 Attagene cis-factorial NF-kB reporter mRNA; actives raise or lower the signal
Outline: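 Transient MRTU transfection of human HepG2 liver cells → 24 h chemical exposure → total RNA, oligo(dT) RT → PCR, 6-FAM primer extension, HpaI digest 2 h 37 C → CE fragment analysis. Bidirectional fitting, DMSO negative control.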

[10] = ATG_NRF2_ARE_CIS: Attagene CIS-FACTORIAL HepG2 Assay for human Nuclear Factor Erythroid 2 Related Factor 2 (NFR2) response to Antioxidant Response Elements (ARE) (AID 2282992); conditions: HepG2 Attagene ARE/NRF2 reporter, transcription factor activity; actives raise or lower the signal;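 as to AC50: reporter mRNA level measured by RT-PCR and capillary electrophoresis fluorescence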
Outline: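 Using transiently transfected HepG2 cells exposed for 24 h, reporter mRNA levels were determined by RT-PCR with fluorescent primer extension and capillary electrophoresis, analysed for gain or loss of signal against DMSO.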

[11] = ATG_Oct_MLP_CIS: Attagene CIS-FACTORIAL HepG2 Assay for human Octamer-Binding Transcription Factor (Oct) (AID 2282993); conditions: HepG2 Attagene cis-factorial Oct reporter, mRNA; actives raise or lower the signal
Outline: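 HepG2, transient MRTU transfection, cis promoter elements; 24 h dosing; RT-PCR/CE fluorescence read-out of reporter mRNA; fit both directions vs DMSO.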

[12] = biological target: Cellular tumor antigen p53 (Homo sapiens) (UniProt P04637); test: ATG_p53_CIS: Attagene CIS-FACTORIAL HepG2 Assay for human p53 Transcription Factor (AID 2282994); conditions: HepG2 p53 cis-element reporter, Attagene mRNA; actives raise or lower the signal
Outline: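 In HepG2 cells, reporter transcription units under cis-regulatory promoters were transiently introduced. Following 24 h treatment, RNA was processed to labelled, digested cDNA fragments read by capillary electrophoresis; fitting was bidirectional versus DMSO.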

[13] = BSK_3C_uPAR: BioMAP Diversity Plus: 3C Assay for Urokinase-type plasminogen activator receptor (uPAR) Biomarker Activity (AID 2282998); conditions: BioMAP 3C HUVEC, uPAR biomarker ELISA; actives raise or lower the signal
Outline: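 A multiplexed primary-cell system built on human umbilical vein endothelium was used, with chemical present for 24 h before reading. Cell-surface uPAR was detected by ELISA; signal change in either direction counted against DMSO.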

[14] = BSK_3C_VCAM1: BioMAP Diversity Plus: 3C Assay for Vascular cell adhesion molecule 1 (VCAM1) Biomarker Activity (AID 2282999); conditions: BioMAP 3C HUVEC, VCAM1 ELISA, cytokine-stimulated; actives raise or lower the signal
Outline: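 HUVEC primary cells, 24 h compound exposure; VCAM-1 by ELISA; gain/loss of signal fitted bidirectionally vs DMSO baseline.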

[15] = BSK_4H_Eotaxin3: BioMAP Diversity Plus: 4H Assay for Eotaxin 3 Biomarker Activity (AID 2283000); conditions: primary human endothelial cells (HUVEC); actives raise or lower the signal;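 also: CCL26 protein level quantified by ELISA in parallel with SRB cytotoxicity check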
Outline: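 Endothelial primary cells (human umbilical vein) exposed to compound for 24 h. ELISA detection of Eotaxin-3.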

[16] = ATG_M_06_TRANS: Attagene TRANS-FACTORIAL HepG2 Assay for M06 Transcription Factor (Internal Marker) (AID 2282983; active = hit-call score of the fitted dose curve at least 0.9, where 1 is the maximum); conditions: HepG2 Attagene TRANS M06 internal marker reporter
Outline: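 Human liver HepG2 cells bearing transiently transfected chimeric NR-GAL4 reporter units were treated with chemicals for 24 h. Total RNA was reverse-transcribed, reporter sequences amplified and labelled, then quantified by capillary electrophoresis. Activity was fitted upward relative to DMSO.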

[17] = biological target: Nuclear receptor subfamily 4 group A member 2 (Homo sapiens) (UniProt P43354); test: ATG_NURR1_TRANS: Attagene TRANS-FACTORIAL HepG2 Assay for human Nuclear Receptor Related Protein 1 (NURR1) (AID 2282985; active = hit-call score of the fitted dose curve at least 0.9, where 1 is the maximum); conditions: HepG2 Attagene TRANS reporter, mRNA readout
Outline: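 Read-out: reporter mRNA induction by RT-PCR plus capillary electrophoresis with fluorescence detection, after 24 h dosing of transfected HepG2 cells. Exogenous NR-Gal4 chimera activity drives GAL4-UAS reporter; activity fitted upward versus DMSO.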

[18] = biological target: Bile acid receptor (Homo sapiens) (UniProt Q96RI1); test: ATG_FXR_TRANS: Attagene TRANS-FACTORIAL HepG2 Assay for Farnesoid X Receptor (FXR) (AID 2282979; active = hit-call score of the fitted dose curve at least 0.9, where 1 is the maximum;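 also: hits raise reporter mRNA above DMSO so AC50 marks FXR activation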); conditions: HepG2 Attagene TRANS FXR-GAL4 reporter transcription
Outline: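 Chimeric FXR-GAL4 activity in transiently transfected human HepG2 liver cells is scored as induction of reporter mRNA after 24 h of dosing. Detection uses RT-PCR with fluorescent labelling and capillary electrophoresis, with DMSO serving as baseline.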

[19] = BSK_3C_TissueFactor: BioMAP Diversity Plus: 3C Assay for Tissue Factor Biomarker Activity (AID 2282997); conditions: BioMAP 3C HUVEC, tissue factor biomarker readout; actives raise or lower the signal
Outline: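 Cells used were primary human umbilical vein endothelial cells. They were dosed with chemical, and after 24 h Tissue Factor was quantified by ELISA. Curves were fitted bidirectionally with DMSO as baseline.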

[20] = biological target: Oxysterols receptor LXR-beta (Homo sapiens) (UniProt P55055); test: ATG_LXRb_TRANS: Attagene TRANS-FACTORIAL HepG2 Assay for human Liver X Receptor beta (LXRb) (AID 2282981; active = hit-call score of the fitted dose curve at least 0.9, where 1 is the maximum); conditions: HepG2 Attagene TRANS GAL4-LXRb reporter, mRNA
Outline: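 Readout: fluorescent reporter mRNA fragments resolved by capillary electrophoresis after RT-PCR. System: transiently transfected human HepG2, exogenous LXRb-Gal4 chimera driving GAL4-UAS reporter, 24 h dosing. Activity fitted upward against DMSO baseline.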

Measured: AC50

Sequence of Bile acid receptor (Homo sapiens) (Q96RI1 whole entry, looked up, the tested form may be a part): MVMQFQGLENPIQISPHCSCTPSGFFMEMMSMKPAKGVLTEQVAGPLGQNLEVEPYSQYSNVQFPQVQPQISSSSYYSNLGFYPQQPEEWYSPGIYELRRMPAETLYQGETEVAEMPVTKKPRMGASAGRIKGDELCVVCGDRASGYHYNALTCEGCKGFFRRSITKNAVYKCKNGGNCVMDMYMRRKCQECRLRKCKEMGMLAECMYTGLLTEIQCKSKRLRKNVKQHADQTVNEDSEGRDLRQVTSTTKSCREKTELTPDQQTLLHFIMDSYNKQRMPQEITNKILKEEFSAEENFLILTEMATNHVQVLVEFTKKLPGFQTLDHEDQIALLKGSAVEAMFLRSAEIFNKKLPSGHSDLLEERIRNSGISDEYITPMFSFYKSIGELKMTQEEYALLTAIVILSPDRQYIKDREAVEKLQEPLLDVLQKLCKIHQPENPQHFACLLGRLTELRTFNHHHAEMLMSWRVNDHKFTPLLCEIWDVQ
Sequence of Myc proto-oncogene protein (Homo sapiens) (P01106 whole entry, looked up): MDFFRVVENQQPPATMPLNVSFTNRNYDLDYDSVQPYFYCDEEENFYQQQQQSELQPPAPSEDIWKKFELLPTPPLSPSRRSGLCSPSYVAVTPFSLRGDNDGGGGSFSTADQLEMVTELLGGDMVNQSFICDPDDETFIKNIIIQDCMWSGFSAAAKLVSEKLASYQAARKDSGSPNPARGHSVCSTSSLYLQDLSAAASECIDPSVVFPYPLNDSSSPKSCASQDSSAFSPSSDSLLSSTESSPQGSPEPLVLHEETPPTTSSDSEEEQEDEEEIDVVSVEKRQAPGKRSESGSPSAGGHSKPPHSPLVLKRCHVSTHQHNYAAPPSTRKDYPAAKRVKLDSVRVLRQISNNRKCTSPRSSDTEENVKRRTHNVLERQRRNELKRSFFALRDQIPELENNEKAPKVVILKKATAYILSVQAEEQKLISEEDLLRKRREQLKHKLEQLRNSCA
Sequence of Oxysterols receptor LXR-alpha (Homo sapiens) (Q13133 whole entry, looked up): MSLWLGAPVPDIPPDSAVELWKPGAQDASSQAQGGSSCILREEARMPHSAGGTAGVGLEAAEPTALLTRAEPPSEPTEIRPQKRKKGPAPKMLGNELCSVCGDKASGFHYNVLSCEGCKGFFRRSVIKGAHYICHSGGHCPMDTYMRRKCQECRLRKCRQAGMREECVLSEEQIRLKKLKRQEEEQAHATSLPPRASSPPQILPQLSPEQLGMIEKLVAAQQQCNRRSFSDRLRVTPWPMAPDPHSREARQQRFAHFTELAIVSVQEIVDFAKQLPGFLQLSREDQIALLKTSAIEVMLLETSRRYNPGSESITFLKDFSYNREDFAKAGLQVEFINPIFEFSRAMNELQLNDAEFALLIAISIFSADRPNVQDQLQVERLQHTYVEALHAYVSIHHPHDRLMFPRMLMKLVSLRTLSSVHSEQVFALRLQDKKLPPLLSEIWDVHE
Sequence of Transcriptional activator Myb (Homo sapiens) (P10242 whole entry, looked up): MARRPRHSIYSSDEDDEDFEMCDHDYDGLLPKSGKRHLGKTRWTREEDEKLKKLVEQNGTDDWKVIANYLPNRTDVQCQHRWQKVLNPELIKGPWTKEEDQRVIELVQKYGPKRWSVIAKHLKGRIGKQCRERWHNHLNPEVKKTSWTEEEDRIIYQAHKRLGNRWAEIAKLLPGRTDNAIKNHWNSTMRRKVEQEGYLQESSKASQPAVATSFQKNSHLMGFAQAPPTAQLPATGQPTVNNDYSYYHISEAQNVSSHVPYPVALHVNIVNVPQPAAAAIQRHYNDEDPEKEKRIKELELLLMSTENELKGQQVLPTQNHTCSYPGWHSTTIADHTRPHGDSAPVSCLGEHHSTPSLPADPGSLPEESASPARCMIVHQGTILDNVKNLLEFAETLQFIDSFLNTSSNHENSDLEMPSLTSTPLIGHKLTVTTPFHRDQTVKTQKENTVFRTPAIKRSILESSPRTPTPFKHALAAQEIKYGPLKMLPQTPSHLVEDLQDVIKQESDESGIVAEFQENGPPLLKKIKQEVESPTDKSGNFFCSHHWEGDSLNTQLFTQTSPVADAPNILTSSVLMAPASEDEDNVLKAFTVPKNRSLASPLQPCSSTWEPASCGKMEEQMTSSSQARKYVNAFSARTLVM
Sequence of Cellular tumor antigen p53 (Homo sapiens) (P04637 whole entry, looked up, the tested form may be a part): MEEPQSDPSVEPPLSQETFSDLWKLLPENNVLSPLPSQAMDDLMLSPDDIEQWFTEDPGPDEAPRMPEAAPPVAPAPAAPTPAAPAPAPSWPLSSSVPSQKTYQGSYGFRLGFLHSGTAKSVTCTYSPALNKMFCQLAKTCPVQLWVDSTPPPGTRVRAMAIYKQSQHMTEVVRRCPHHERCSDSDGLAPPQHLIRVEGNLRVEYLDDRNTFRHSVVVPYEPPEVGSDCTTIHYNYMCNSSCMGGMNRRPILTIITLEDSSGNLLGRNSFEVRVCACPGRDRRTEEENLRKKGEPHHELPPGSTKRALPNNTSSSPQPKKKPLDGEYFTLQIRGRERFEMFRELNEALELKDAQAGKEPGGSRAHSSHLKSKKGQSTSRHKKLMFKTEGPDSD
Sequence of Nuclear respiratory factor 1 (Homo sapiens) (Q16656 whole entry, looked up): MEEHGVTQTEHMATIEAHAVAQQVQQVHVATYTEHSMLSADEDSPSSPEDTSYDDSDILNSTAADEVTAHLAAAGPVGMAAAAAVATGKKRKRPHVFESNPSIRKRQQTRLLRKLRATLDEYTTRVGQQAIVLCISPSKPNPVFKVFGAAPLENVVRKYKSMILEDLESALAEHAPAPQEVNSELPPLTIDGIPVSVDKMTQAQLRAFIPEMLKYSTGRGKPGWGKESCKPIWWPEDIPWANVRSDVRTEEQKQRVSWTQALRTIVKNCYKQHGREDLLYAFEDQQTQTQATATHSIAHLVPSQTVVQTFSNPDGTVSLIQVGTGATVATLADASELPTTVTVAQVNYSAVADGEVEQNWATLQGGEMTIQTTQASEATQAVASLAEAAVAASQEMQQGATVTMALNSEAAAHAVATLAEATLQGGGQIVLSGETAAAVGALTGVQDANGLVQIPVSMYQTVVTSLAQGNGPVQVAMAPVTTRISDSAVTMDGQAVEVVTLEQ
Sequence of Glucocorticoid receptor (Homo sapiens) (P04150 whole entry, looked up, the tested form may be a part): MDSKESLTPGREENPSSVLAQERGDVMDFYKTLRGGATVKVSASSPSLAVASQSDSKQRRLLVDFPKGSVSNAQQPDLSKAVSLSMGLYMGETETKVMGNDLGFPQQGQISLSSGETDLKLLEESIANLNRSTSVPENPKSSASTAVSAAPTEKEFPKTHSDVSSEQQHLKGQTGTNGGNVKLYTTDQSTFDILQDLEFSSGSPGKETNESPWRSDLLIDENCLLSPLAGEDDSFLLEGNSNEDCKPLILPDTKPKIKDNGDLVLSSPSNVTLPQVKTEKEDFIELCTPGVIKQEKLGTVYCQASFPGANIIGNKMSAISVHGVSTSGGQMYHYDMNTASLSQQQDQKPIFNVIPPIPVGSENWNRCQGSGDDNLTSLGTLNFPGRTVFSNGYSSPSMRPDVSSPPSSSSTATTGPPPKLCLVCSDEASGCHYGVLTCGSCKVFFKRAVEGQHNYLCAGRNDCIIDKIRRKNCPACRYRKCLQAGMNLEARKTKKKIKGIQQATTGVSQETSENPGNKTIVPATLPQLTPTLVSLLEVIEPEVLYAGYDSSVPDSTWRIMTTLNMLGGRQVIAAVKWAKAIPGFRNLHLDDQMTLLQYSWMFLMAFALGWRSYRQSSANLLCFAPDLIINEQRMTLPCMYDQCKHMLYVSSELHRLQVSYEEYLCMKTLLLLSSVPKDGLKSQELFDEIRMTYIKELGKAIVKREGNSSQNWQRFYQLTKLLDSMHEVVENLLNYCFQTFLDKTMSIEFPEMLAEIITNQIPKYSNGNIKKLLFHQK
Sequence of Nuclear receptor subfamily 4 group A member 2 (Homo sapiens) (P43354 whole entry, looked up, the tested form may be a part): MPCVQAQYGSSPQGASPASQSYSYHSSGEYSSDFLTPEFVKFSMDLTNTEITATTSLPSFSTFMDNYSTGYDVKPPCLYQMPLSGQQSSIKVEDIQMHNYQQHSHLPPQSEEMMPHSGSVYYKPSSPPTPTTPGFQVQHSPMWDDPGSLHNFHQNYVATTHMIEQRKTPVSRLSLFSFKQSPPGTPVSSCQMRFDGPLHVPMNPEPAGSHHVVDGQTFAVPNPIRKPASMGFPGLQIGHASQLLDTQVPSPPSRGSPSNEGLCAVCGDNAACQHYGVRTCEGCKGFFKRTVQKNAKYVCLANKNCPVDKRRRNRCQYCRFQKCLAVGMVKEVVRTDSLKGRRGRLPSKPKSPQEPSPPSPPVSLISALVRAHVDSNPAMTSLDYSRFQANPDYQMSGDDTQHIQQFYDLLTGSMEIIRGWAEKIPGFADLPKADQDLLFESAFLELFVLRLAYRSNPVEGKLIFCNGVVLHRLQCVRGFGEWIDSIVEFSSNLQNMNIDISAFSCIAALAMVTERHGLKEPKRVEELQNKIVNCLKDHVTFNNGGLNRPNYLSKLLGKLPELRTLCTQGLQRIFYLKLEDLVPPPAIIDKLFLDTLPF
Sequence of Hepatocyte nuclear factor 4-alpha (Homo sapiens) (P41235 whole entry, looked up): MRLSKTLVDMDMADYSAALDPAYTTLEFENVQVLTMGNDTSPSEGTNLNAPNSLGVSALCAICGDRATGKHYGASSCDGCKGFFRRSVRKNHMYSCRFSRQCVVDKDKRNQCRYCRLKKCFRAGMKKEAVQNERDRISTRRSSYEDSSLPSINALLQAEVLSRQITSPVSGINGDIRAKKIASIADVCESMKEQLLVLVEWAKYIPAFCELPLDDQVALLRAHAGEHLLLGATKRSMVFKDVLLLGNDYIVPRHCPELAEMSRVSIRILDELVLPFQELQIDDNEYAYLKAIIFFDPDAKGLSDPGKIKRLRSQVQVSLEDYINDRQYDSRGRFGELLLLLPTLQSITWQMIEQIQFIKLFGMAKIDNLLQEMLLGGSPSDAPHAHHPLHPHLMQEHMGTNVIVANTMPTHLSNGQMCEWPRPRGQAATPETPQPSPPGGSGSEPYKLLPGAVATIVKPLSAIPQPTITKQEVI

CC[C@@H]1C[C@H](N(Cc2cc(C(F)(F)F)cc(C(F)(F)F)c2)C(C)=O)c2cc(C(F)(F)F)ccc2N1C(=O)OC(C)C
inactive: [2] | [3] | [4] | [5] | [6] | [7] | [8] | [9] | [10] | [11] | [12] | [13] | [14] | [15]
active: [1] 100 µM

c1ccc2ccccc2c1
active: [6] 100 µM
inactive: [16] | [4] | [17] | [5] | [6] | [7] | [9] | [10] | [11] | [12] | [13] | [14] | [15]

CN1C(=O)CC[C@H]1c1cccnc1
inactive: [2] | [3] | [16] | [4] | [17] | [5] | [7] | [8] | [9] | [10] | [11] | [12] | [13] | [14] | [15]

CC[C@H](NC(=O)c1cc(F)ccc1NS(=O)(=O)c1cccc2cccnc12)c1ccccc1
inactive: [18] | [4] | [17] | [5] | [7] | [8] | [9] | [11] | [12] | [13] | [14] | [15]
active: [10] 130 nM

CCCC(=O)OCCC(C)C
active: [5] 1.84 µM
inactive: [18] | [2] | [16] | [6] | [7] | [9] | [10] | [11] | [12] | [19] | [13] | [14] | [15]

Cc1cccc2ccccc12
inactive: [18] | [20] | [3] | [4] | [17] | [5] | [6] | [7] | [8] | [9] | [10] | [11] | [12] | [13] | [14] | [15]

CCCCCCCCOc1ccc(C(=O)c2ccccc2)c(O)c1
inactive: [18] | [4] | [17] | [5] | [7] | [9] | [10] | [11] | [12] | [13] | [14] | [15]

CC1(C)NC(=O)N(c2ccc([N+](=O)[O-])c(C(F)(F)F)c2)C1=O
active: [10] 68.8 µM and 22 µM and 46 µM
inactive: [18] | [2] | [3] | [4] | [17] | [5] | [6] | [7] | [10] | [11] | [12] | [13] | [14] | [15]

CO[C@H]1/C=C/O[C@@]2(C)Oc3c(C)c(O)c4c(O)c(c(/C=N/N5CCN(C)CC5)c(O)c4c3C2=O)NC(=O)/C(C)=C\C=C\[C@H](C)[C@H](O)[C@@H](C)[C@@H](O)[C@@H](C)[C@H](OC(C)=O)[C@@H]1C
active: [10] 4.16 µM and 15.6 µM
inactive: [2] | [4] | [17] | [5] | [6] | [7] | [8] | [9] | [11] | [12] | [19] | [13] | [14] | [15]

CC(C)(O)c1ccc(CNC(=O)c2cccnc2Oc2ccc3nonc3c2)cc1
inactive: [16] | [4] | [17] | [5] | [6] | [7] | [9] | [10] | [11] | [12] | [13] | [14] | [15]
active: [1] 48.6 µM

OCCO
inactive: [3] | [4] | [5] | [6] | [7] | [8] | [9] | [10] | [11] | [12] | [19] | [13] | [14] | [15]

c1ccc2n[nH]nc2c1
inactive: [1] | [2] | [17] | [5] | [7] | [9] | [10] | [11] | [12] | [19] | [13] | [14] | [15]
